The source of these data is PubChem BioAssay (EPA / NIEHS).

Molecules are shown by their SMILES. Records with an inconclusive call do not appear. Active and inactive are the calls of the source. Rule for the calls: active = hit-call score of the fitted dose curve at least 0.9, where 1 is the maximum; inconclusive = response in the unintended direction; inactive = score below 0.9.

This assay deals with human Retinoic Acid Receptor gamma (RARg), RARG (gene 5916) (UniProt P13631). Description: ATG_RARg_TRANS: Attagene TRANS-FACTORIAL HepG2 Assay for human Retinoic Acid Receptor gamma (RARg) (AID 2283009).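 For AC50: AC50 is for reporter induction above DMSO meaning RARg activation.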 As to the method: ATG_TRANS is a cell-based, multiplexed-readout assay that uses HepG2, a human liver cell line, with measurements taken at 24 hours after chemical dosing in a 24-well plate.ATG_RARg_TRANS is one of 30 assay component(s) measured or calculated from the ATG_TRANS assay. It is designed to make measurements of mRNA induction, a form of inducible reporter, as detected with fluorescence intensity signals by Reverse transcription polymerase chain reaction (RT-PCR) and Capillary electrophoresis technology.Data from the assay component ATG_RARg_TRANS was analyzed into 1 assay endpoint. This assay endpoint, ATG_RARg_TRANS, was analyzed in the positive analysis fitting direction relative to DMSO as the negative control and baseline of activity. Using a type of inducible reporter, measures of mRNA for gain-of-signal activity can be used to understand the reporter gene at the transcription factor-level as they relate to the gene RARG. Furthermore, this assay endpoint can be referred to as a primary readout, because this assay has produced multiple assay endpoints where this one serves a reporter gene function. To generalize the intended target to other relatable targets, this assay endpoint is annotated to the nuclear receptor intended target family, where the subfamily is non-steroidal.
human Retinoic Acid Receptor gamma (RARg), RARG (gene 5916), sequence (P13631 whole entry, looked up): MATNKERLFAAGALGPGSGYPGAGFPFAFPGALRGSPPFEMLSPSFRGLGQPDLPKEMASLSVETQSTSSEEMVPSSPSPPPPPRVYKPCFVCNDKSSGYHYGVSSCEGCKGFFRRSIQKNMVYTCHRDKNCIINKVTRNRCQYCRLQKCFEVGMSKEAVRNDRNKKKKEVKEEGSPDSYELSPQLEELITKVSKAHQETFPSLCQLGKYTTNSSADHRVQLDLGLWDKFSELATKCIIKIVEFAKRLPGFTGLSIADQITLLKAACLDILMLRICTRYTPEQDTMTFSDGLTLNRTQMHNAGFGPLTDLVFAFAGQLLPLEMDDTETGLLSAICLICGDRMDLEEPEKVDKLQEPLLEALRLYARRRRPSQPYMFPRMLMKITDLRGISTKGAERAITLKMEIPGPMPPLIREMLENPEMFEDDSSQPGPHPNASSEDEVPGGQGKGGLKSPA
Human liver HepG2 cells are transiently transfected with multiple reporter transcription units (MRTUs) in 6-well plates using FuGene 6 reagent (Roche; 3 ml FuGene/1 mg DNA). The MRTU constructs are regulated by a cis-regulating element (promoter). […] A major difference between the CIS and TRANS system is that in CIS activities of endogenous TFs are measured, whereas the TRANS assay evaluates changes in activities of exogenous, chimeric NR-Gal4 proteins. […] At the end of 24 hour incubation, total RNA was isolated using TriZol reagent (Invitrogen). The isolated RNA is then reverse-transcribed using oligo(dT) primer and Mo-MLV reverse transcriptase (Invitrogen) with DNAse I (Ambion) treatment for 30 min. The one-tenth of the produced cDNA was amplified by PCR using Taq DNA polymerase (Invitrogen) and two reporter sequence-specific primers. The PCR products were fluorescently labeled by primer extension with 6-arboxyfluorescein (6-FAM) 5'-labeled reporter sequence-specific primer (2 min at 95 C, 20 s at 68 C and 10 min at 72 C) and these products were digested with 5U of HpaI (New England Biolabs) for 2h at 37 C. […] The raw capillary electrophoresis data was processed using Attagraph software (Attagene).
Take `COc1cccc2c1C(=O)c1c(O)c3c(c(O)c1C2=O)C[C@@](O)(C(=O)CO)C[C@@H]3O[C@H]1C[C@H](N)[C@H](O)[C@H](C)O1`: the outcome was inactive. Turning to `COc1ccc(S(=O)(=O)N2C(=O)[C@@](c3ccccc3OC)(N3C[C@H](O)C[C@H]3C(=O)N(C)C)c3cc(Cl)ccc32)c(OC)c1`, the outcome was inactive. Still for that read-out and setting: for `Clc1cc(Cl)c(Cl)cc1Cl` the value was “inactive”. Consider `c1cc(-c2ccncc2)ccn1`, for which the result was inactive. Turning to `CCCCCCCCCCC`, the outcome was inactive.

On to `Cc1ccc(C(C)C)c(O)c1`, for which the outcome was inactive. Consider `CCCCCCC(=O)OCC`, for which the compound was called inactive. With `CCCCCCCCCCCCCCCC`, the result was inactive. `O=c1c(O)c(-c2ccc(O)c(O)c2)oc2cc(O)cc(O)c12`: the outcome was inactive. For the compound `CCNc1cccc(C)c1`, the compound was called inactive.

For the compound `C=CCOC(=O)c1ccccc1C(=O)OCC=C`, the compound was classed as inactive.

Turning to `Nc1nc(N)c2nc(CNc3ccc(C(=O)N[C@@H](CCC(=O)O)C(=O)O)cc3)cnc2n1`, the outcome was inactive. The same measure, in the same setting: for `CCCCCCCCCCO` the value was “inactive”; for `CCCCOC(=O)CCCCCCCCC(=O)OCCCC`, “inactive”; for `CC(=O)Oc1ccccc1C(=O)O`, “inactive”. Consider `COc1ccc(C)cc1N`, for which the outcome was inactive. Consider `Oc1ccc2c(c1)OC[C@@H](N1CCC(O)(c3ccc(F)cc3)CC1)[C@H]2O`, for which the result was inactive.

Take `CCCCC(CC)COC(=O)CC(C(=O)OCC(CC)CCCC)S(=O)(=O)O` (stereo not given): the call was inactive. As to `COCCOC[C@H](CC1(C(=O)NC2CCC(C(=O)O)CC2)CCCC1)C(=O)Oc1ccc2c(c1)CCC2` (stereo not given in full), the result was inactive. Regarding `Cc1oc(-c2ccccc2)nc1CCOc1cccc2c1ccn2CCC(=O)O`, the call was inactive.

In the case of `Nc1ccccc1N`, the result was inactive.

Take `C1CCC(SSC2CCCCC2)CC1`: the outcome was inactive. For `CN1CCCC1=O`, the call was inactive.

For the compound `Cc1ccc(C)c(C)c1`, the compound was classed as inactive. In general, AC50 refers to the midpoint of the concentration-response curve, whichever way the signal moves. As to `CC1=C(/C=C/C(C)=C/C=C/C(C)=C/CO)C(C)(C)CCC1`, the AC50 was 117 nM (active). Turning to `Oc1ccc2ccccc2c1N=Nc1ccccc1`, the result was inactive.

In the case of `COc1cc(/C=C/C(=O)CC(=O)/C=C/c2ccc(O)c(OC)c2)ccc1O`, the call was inactive. On the same count and under the same terms, for `CCCCCCCCCCCCCCCCCC(=O)O` the value was “inactive”; for `Cc1nc(C)nc(N2C[C@@H](C)N(c3ccnc([C@@H](C)O)n3)[C@@H](C)C2)n1`, “inactive”. On to `CCCCCC(=O)O`, for which the compound was classed as inactive.

On to `Cc1c(C(=O)O)c(O)cc2c1C(=O)c1c(O)c([C@@H]3O[C@H](CO)[C@@H](O)[C@H](O)[C@H]3O)c(O)c(O)c1C2=O`, for which the call was inactive. Consider `Cc1ccc(C)c(O)c1C`, for which the outcome was inactive. Consider `Cc1cccc([N+](=O)[O-])c1C`, for which the outcome was inactive. Regarding `CCOC(=O)CCC(=O)OCC`, the result was inactive. Take `CC=Cc1ccc(O)c(OC)c1`: the compound was classed as inactive. Still for that read-out and setting: for `CC(=O)OCCOCCOCCOC(C)=O` the value was “inactive”; for `FC(F)(F)C(F)(F)C(F)(F)C(F)(F)C(F)(F)C(F)(F)CCI`, “inactive”.

`CNCc1cc(F)ccc1Oc1ccc(Cl)c(Cl)c1`: the compound was classed as inactive.

Turning to `CC(C)(C)c1cc(O)c(C(C)(C)C)cc1O`, the result was inactive.

Turning to `OC[C@@H](O)[C@@H](O)[C@H](O)[C@H](O)CO`, the compound was called inactive.
